# Among all 4,800 compounds or so, about 420 (8.8%) showed an effect of 50% or more. Many of the other results were omitted from the sample, so strong results are more common in it than they were.
# Tested on: Plasmodium falciparum
# Assay: Confirmatory screen in NF54 nanoGlo assay, in single point, at 2uM, 72h
# Format: functional, Erythrocyte
# Conditions: timepoint 72 hour
row,SMILES,% Inhibition
1,Cc1ccc2[nH]c(-c3cc4n(n3)CCN(c3ccnc(N)n3)C4)nc2c1C,89%
2,Cc1ccccc1-c1cccc(CNCCCN2CCC[C@H](O)C2)c1,12%
3,Cc1ccc(-c2cc(C(=O)NC3CCN(C4CCN(C)CC4)CC3)n[nH]2)cc1C,98%
4,Nc1ccc(-c2cc(OC(F)(F)F)ccc2O)cn1,11%
5,Nc1ccnc2ccc(-c3ccc(C(=O)NCC4CCOCC4)cc3)cc12,77%
6,Cc1cnccc1NCCNCc1cccc(OCCCCN2CCOCC2)c1,95%
7,Fc1cccc(Cl)c1CN1CCC(NC[C@H]2CCCOC2)CC1,24%
8,CNc1nc(N2CCN(CC(=O)NC3CCCCC3)CC2)nc2ccccc12,23%
9,CN1CCC(N(C)C[C@H](Nc2ncnc3ccccc23)c2ccccc2)CC1,99%
10,O=C(CCc1nnc(-c2ccc(-c3ccccc3)cc2)o1)NC[C@@H]1CCCN2CCCC[C@H]12,56%
11,COc1cc2nc(-c3ccc(F)c4cccnc34)nc(N)c2cc1OC,98%
12,Cc1cc(N2CCC(Nc3ccnc4ccncc34)CC2)nc(C)n1,9%
13,Cc1cc(O)c(Cl)cc1-c1ccc2nccc(N)c2c1,90%
14,CCNc1cc(C)nc(NCCNC(=O)Nc2cc(F)cc(F)c2)n1,76%
15,CN(C)C1(CNc2nc(C(F)(F)F)nc3cc(F)ccc23)CCCCCC1,61%
16,Clc1ccc2[nH]c3c(c2c1)CCCC3NC1CCN(C2CCOC2)CC1 (stereo unspecified),81%
17,CC(C)c1ccc(-c2noc(CCN3CCN(CCCN(C)C)CC3)n2)cc1,25%
18,Brc1ccc2[nH]c3c(c2c1)CCCC3NC1CCc2[nH]cnc2C1 (stereo unspecified),97%
19,Cc1ccc(-c2cccc3c(C(=O)NCCCN4CCC(N5CCCCC5)CC4)cc(C)nc23)cc1,98%
20,CCN(Cc1cnn(-c2cccc(Cl)c2)c1)CC1CCN(C2CCN(C)CC2)CC1,79%
21,Cn1nnc(C(=O)N2CCCCC23CCCCCC3)n1,68%
22,CN(C)C1(CNc2nc(C(F)(F)F)nc3cc4c(cc23)OCO4)CCCCCC1,49%
23,CN(c1ccccc1)c1ccc(CN2CCN([C@H]3CCNC3)CC2)cc1,54%
24,Cc1cc(N2CCC(NC3CCCC3Cc3ccc(F)cc3)CC2)nc(N)n1 (stereo unspecified),96%
25,COc1ccc2c(O)c(Br)c(C)nc2c1,78%
26,CN(C)Cc1cccc(CCNCc2csc(-c3ccc(C(F)(F)F)cc3)n2)c1,74%

row,SMILES,% Inhibition
1,OCCN1CCC(NCCc2cc(Cl)cc(Cl)c2)CC1,28%
2,Clc1cccc(N2CC[C@H](CNC3CCN(Cc4ccco4)CC3)C2)c1,66%
3,Cc1sc2nc(-c3ccccn3)nc(NCCc3nccn3C)c2c1-c1ccccc1,71%
4,c1ccc(-c2nc3c(c(NCCNc4ncccn4)n2)CCC3)nc1,25%
5,Fc1ccc(N2CCC(N[C@@H]3COC4(CCNCC4)C3)CC2)cc1F,13%
6,CN1CCC(N(Cc2ccccc2)C(=O)c2cc3cnccc3[nH]2)CC1,61%
7,Cc1cc(N2CCC(N(C)Cc3cc(-c4ccccc4)n[nH]3)CC2)nc(N)n1,21%
8,COc1ccc(-c2cc(-c3ccccc3O)n([C@@H]3C(=O)Nc4ccc(Br)cc43)n2)cc1,31%
9,COC(CN(Cc1nc(N)nc(Nc2ccc(C)cc2)n1)Cc1nc(N)nc(Nc2ccc(C)cc2)n1)OC,84%
10,Cc1ccc2nc(-c3cccc(NC(=O)c4ccc(OC(F)(F)F)c(Cl)c4)c3)[nH]c2n1,72%
11,O[C@@]1(c2c[nH]nn2)CCN(c2ccnc3cc(Cl)ccc23)C1,59%
12,O=C(NC1CCN(CCOc2ccc(Cl)cc2)CC1)c1c[nH]c2ccncc2c1=O,92%
13,Cc1cnccc1NCCNCc1cnc(N2CCCCC2)nc1,61%
14,Cc1cc(C)c(-c2csc(Nc3ncnc4[nH]ncc34)n2)cc1C,19%
15,CNc1nc(C)c(-c2ccnc(Nc3cccc(S(C)(=O)=O)c3)n2)s1,58%
16,CN1CCN(CCc2ccc(N[C@H]3CCCN(Cc4ccccc4)C3(C)C)cc2)CC1,10%
17,CCN1CCN(c2ccccc2CNCCC2CCN(C)CC2)CC1,18%
18,CCCN1CCC(N2CC(c3cccnc3)C(c3nc(C4CCCC4)no3)C2)CC1 (stereo unspecified),-2%
19,COCCCN1CCC(Nc2ncnc3cc(C)c(C)cc23)CC1,97%
20,COc1ccc2[nH]cc(C3=CCN(c4ccc5nnc(-c6ccccc6F)n5n4)CC3)c2c1,51%
21,Cc1ccccc1-c1cccc(N2CCC(NCC3CCNCC3)CC2)c1,99%
22,COc1ccc2cc(-c3cc(N)ccn3)[nH]c2c1,55%
23,Cc1cc(NC[C@H]2CN(CC(C)C)CCO2)c2ccccc2n1,26%
24,CN1CCN(CC2CCN(c3ccnc4ccccc34)CC2)CC1,99%
25,CN1C(C)(C)CC(NC(=O)c2ccc(-c3cc(-c4cccc(C(F)(F)F)c4)n[nH]3)cc2)CC1(C)C,45%
26,Fc1ccc(-n2cc(CNCCC3CCN(c4ccncc4)CC3)cn2)cc1,88%

row,SMILES,% Inhibition
1,Cc1cc(N2CCC(NCCCN3CCCc4ccccc43)CC2)nc(N)n1,74%
2,CCN1C[C@H](Nc2nc(C)nc3sccc23)[C@@H](OC)C1,98%
3,Cc1cccc(Nc2ccnc(Nc3ccc(N4CCN(C)CC4)cc3)n2)c1,93%
4,COc1ccc2c(N3CC[C@H](CN4CCCC4)C3)ccnc2c1,99%
5,COc1ccc2c(C)cc(NCCCN3CCC[C@H](C(N)=O)C3)nc2c1,87%
6,CN(C[C@H](O)COc1cccc(CNCCCOc2cccnc2)c1)C1CCCCC1,30%
7,c1ccc(CCC23CN(Cc4ccccn4)CC2CN(Cc2ccns2)C3)cc1 (stereo unspecified),88%
8,OC1(c2ccc(Cl)cc2)CCN(C[C@@H]2CCCN3CCCC[C@H]23)CC1,73%
9,O[C@H]1CCN(Cc2ccccc2CNc2cccc(-n3ccnc3)n2)C1,94%
10,CCc1oc2ccccc2c1CNC[C@H](O)c1ccc(Cl)cc1,99%
11,CN(C[C@H](O)COc1ccccc1CN1CCC(c2ccncc2)CC1)C1CCCCC1,39%
12,Cc1ccc2[nH]c(CNC[C@@H](CO)C3CCC3)cc2c1C,65%
13,O=C(NCCN1CCCCC1)c1cccc(-c2cnc3ccc(F)cn23)c1,26%
14,Cc1ccc2nc(CCCNC3CCN(c4cc(C)nc(N)n4)CC3)oc2c1,29%
15,COCCNc1nc(N[C@@H](C)c2ccccc2)c2ccccc2n1,63%
16,O[C@H](COc1ccccc1CNCc1cc(-c2ccccc2)[nH]n1)CN1CCCCC1,80%
17,Cc1ocnc1CNC[C@H](O)c1ccc(Cl)c(Cl)c1,89%
18,Cc1ccn2cc(-c3ccc(N4CCC(NCc5cccnc5)CC4)cc3)nc2c1,60%
19,c1ccc2c(Nc3ccc4[nH]cnc4c3)c3ccccc3nc2c1,98%
20,Cc1ccc2nc(NC[C@H]3CCN(C4CC4)C3)cc(C)c2c1,93%
21,CNc1nc(N[C@H]2CCCN(Cc3ccc(Cl)cc3)C2)nc2c1CCC2,79%
22,CN(C)CCN1CCC(NC2CCC(O)(c3cccc(Cl)c3)CC2)CC1 (stereo unspecified),30%
23,COc1ccc2nc(C)cc(NCc3cccc(NC(=O)c4ccco4)c3)c2c1,96%
24,C[C@H](Nc1nc(N)c2ccccc2n1)c1cccc(-n2cncn2)c1,36%
25,Cc1cc(N2CC3COCCC3(C(=O)O)C2)nc2ccc(F)cc12 (stereo unspecified),-2%
26,Brc1cccc(NCCNC2CCN(Cc3cccnc3)CC2)c1,36%

row,SMILES,% Inhibition
1,Cc1cccc(N2CCC(NCc3cc(C)cc(CN4CCN(C)CC4)c3C)CC2)c1,61%
2,COCCN1CC[C@H](CNC2CCN(c3ncc4ccc(F)cc4n3)CC2)C1,59%
3,Cc1nc2ccc(Oc3ccccc3)cc2c(O)c1CN(C)C1CCN(C)CC1,22%
4,CN1CCN(CCOc2ccccc2CN(C)Cc2cc3cc(F)ccc3[nH]2)CC1,87%
5,CN(CCCn1ccnc1)c1ccnc2cc(Br)ccc12,99%
6,O=C(NCC1CC1)c1cc2c(OCc3ccc(Cl)cc3)cccc2[nH]1,57%
7,Cc1ccc2[nH]cc(-c3cc(N4CCOCC4)nc(N)n3)c2c1,57%
8,CN(C)C1CCN(CCN[C@H]2CCc3ccc(F)cc32)CC1,85%
9,Cc1cnccc1N1CCCN(Cc2ccccc2OCCN2CCN(C)CC2)CC1,99%
10,C[C@H]1CCCN(CCNC(=O)c2ccc(-c3ccc4c(=O)[nH]ccc4c3)cc2)C1,58%
11,COc1ccc(-c2cncc(C(=O)NCC3CCN(CCN(C)C)CC3)c2)cc1,94%
12,NCCCCc1c(-c2cccnc2)[nH]c2c(Cl)cc(Cl)cc12,55%
13,Cc1cnccc1NCCNCc1ccc(OC(C)C)c(Cl)c1,73%
14,Cc1cc(F)ccc1N1CCC(NCCCNc2cccnc2)CC1,18%
15,COc1ccccc1-c1csc(C2CCN(CC[C@H]3CCCN3C)CC2)n1,26%
16,c1cncc(-c2ccc(CNC3CCN(Cc4cccs4)CC3)cc2)c1,45%
17,Cc1ccccc1CN1CCC(CNc2c3c(nc4ccccc24)CCC3)CC1,95%
18,CCCC(=O)NC1COCC1Cc1ccncc1 (stereo unspecified),83%
19,CCN1CCN([C@H]2CCN(c3ccnc4ccncc34)C2)CC1,97%
20,Cc1cc(O)c(Cl)cc1-c1cccc2c(N)ccnc12,91%
21,Cc1cc(NC[C@H](O)COc2ccc(F)cc2)nc2ccccc12,76%
22,COCCN1CCC[C@@]2(CCN(c3ccnc4cc(Cl)ccc34)C2)C1,99%
23,Cc1cc(N2CCC(NC3CCNC(c4ccccc4)C3)CC2)nc(C)n1 (stereo unspecified),30%

# Source: ChEMBL document CHEMBL5308541, “MAIP: An Open-Source Tool to Enrich High-Throughput Screening Output and Identify Novel, Druglike Molecules with Antimalarial Activity” (ACS Med Chem Lett, 2023)
